TcdB inh: inhibitors of Clostridioides difficile toxin B glycohydrolase; P18177; AID 652162; inhibition, % at 9.99 µM; TcdB glycohydrolase enzymatic assay, plate reader; actives 0.24% (n = 350,000); in the data active means inhibition above about 10%
Yp Topo-I inh: Y. pestis Topo-I inhibition via cleavage products. Y. pestis Topo-I cleavage product accumulation, plate reader. activity, % at 10 µM. actives 0.064% (n = 360,000). AID 504884; in the data active means activity above about 50%, passing the limit was not always enough
Mtb BioA inh: inhibitors of Mycobacterium tuberculosis BioA enzyme; purified M. tuberculosis BioA enzyme, plate reader; inhibition, % at 9.99 µM; actives 0.096% (n = 360,000); AID 602481; in the data active means inhibition above about 40%
Numbers without * were called inactive; nt = no result shown. A selection: hits, their analogues and other compounds. The true share with any hit is near 0.32%.

SMILES	TcdB inh	Yp Topo-I inh	Mtb BioA inh
Cc1ccc(S(=O)(=O)N[C@H]2CC[C@@H](CCn3cc(-c4cccc(F)c4)nn3)O[C@@H]2CO)cc1	0	nt	8
CO[C@@H]1CN(C)C(=O)c2ccc(NC(C)=O)cc2OC[C@H](C)N(Cc2ccncc2)C[C@@H]1C	-1	nt	-1
O=C(C[C@H]1CC[C@@H]2[C@H](COC[C@H](O)CN2C(=O)Nc2ccc(F)cc2)O1)NCCCN1CCOCC1	1	nt	-1
CN(CC(=O)Nc1ccccc1Oc1ccccc1)Cc1ccccc1F	nt	60*	nt
Cc1ccc(S(=O)(=O)N(C)C[C@H]2Oc3cc(C#Cc4ccncc4)ccc3S(=O)(=O)N([C@@H](C)CO)C[C@H]2C)cc1	0	nt	-2
Cc1nc2ccccn2c1C(=O)/C=C/c1ccc(F)cc1	nt	5	0
COc1ccc(/C=N/Nc2ccccn2)cc1OC	-2	-3	3
COc1ccccc1C(=O)NCCC(=O)N1CCCCC1	3	2	-1
O=C1CN(C(=O)CSc2nc3cc(Cl)ccc3c(=O)n2Cc2ccccc2)c2ccccc2N1	1	71*	nt
CCc1cccc(OCCn2nc(C(=O)O)c3ccccc3c2=O)c1	2	3	nt
COc1cc(/C=N/Nc2ccccn2)ccc1O	16*	-1	nt
CCCN1[C@@H]2c3ccc(/C=C/c4ccccc4)c(=O)n3C[C@@H]2[C@@H](CO)[C@@H]1C(=O)NCC	1	nt	11
COc1cccc(NC(=O)N2[C@@H]3CNC[C@H]2C3c2ccc(/C=C/c3ccccc3)cc2)c1 (stereo partly drawn)	-3	nt	nt
Cc1c(/C=N/NC(=O)c2cccnc2)c2ccccc2n1Cc1ccccc1	-1	28	6
C[C@@H]1CCCCO[C@@H](CN(C)CC2CCCCC2)[C@H](C)CN([C@@H](C)CO)C(=O)c2cc(NC(=O)CCCCCC(=O)Nc3ccccc3N)ccc2O1	-1	nt	-1
O=S(=O)(N[C@@H]1CC[C@@H](CCn2cc(C3CC3)nn2)O[C@H]1CO)c1ccc(F)cc1	-1	nt	6
Cc1cc(NC(=O)c2cc(-c3ccccc3)on2)n(-c2ccccc2)n1	nt	107*	-1
C[C@@H]1CN([C@@H](C)CO)C(=O)c2cc(NS(=O)(=O)c3ccc(Cl)cc3)ccc2O[C@H]1CN(C)C(=O)Nc1ccc(F)cc1	0	nt	0
COc1ccc2c3c(n(C)c2c1)[C@@H](CO)N(C(=O)NC(C)C)CC31CCN(CC2CC2)CC1	1	nt	nt
C[C@H](CO)N1C[C@H](C)[C@@H](CN(C)C(=O)Nc2ccc3c(c2)OCO3)Oc2c(NC(=O)C3CCOCC3)cccc2C1=O	0	nt	0
Cc1nc2nc(SCC(=O)NCCN3CCOCC3)nn2c(C)c1Cc1ccccc1	nt	7	nt
COc1cccc(S(=O)(=O)N(C)C[C@H]2Oc3cc(C#CCN(C)C)ccc3S(=O)(=O)N([C@@H](C)CO)C[C@@H]2C)c1	0	nt	-2
Cc1noc(C)c1S(=O)(=O)Nc1ccc2c(c1)C(=O)N([C@H](C)CO)C[C@H](C)[C@H](CN(C)S(=O)(=O)c1ccccc1)OCCCC[C@H](C)O2	0	nt	0
Cc1ccc(Cl)cc1C1=CC(=O)C[C@H](c2ccc(F)cc2)C1	1	69*	-2
C[C@@H](O)C#Cc1ccc([C@@H]2[C@@H](CO)N3CCCCN(C(=O)c4ccc5c(c4)OCO5)C[C@H]23)cc1	1	nt	7
SMILES	TcdB inh	Yp Topo-I inh	Mtb BioA inh
Cc1cc(C)n2nc(SCC(=O)N3CCC4(CC3)OCCO4)nc2n1	nt	0	5
Cc1c(C(=O)OC(C)C)sc(N)c1C(=O)OC(C)C	-1	14	nt
Cc1ccc(Cc2c(-c3ccc(C)cc3)nc3ccc(Cl)cn23)cc1	11*	-5	-2
Nc1ccc2c(c1)[nH]c(=O)c1cc(N)ccc12	21*	-7	2
CCOC(=O)C(C)(C)Oc1ccc(Cl)cc1	1	0	0
Cc1ccc(C2C(C(=O)c3cc4ccccc4o3)=C(O)C(=O)N2c2cc(C)on2)cc1 (stereo not drawn)	3	85*	-1
CC(C)NC(=O)N(C)C[C@@H]1Oc2ccc(NC(=O)Cc3ccccc3)cc2C(=O)N([C@H](C)CO)C[C@@H]1C	0	nt	-1
CCOC(=O)CNc1nc(C(C)(C)C)nc2c1nnn2Cc1ccccc1	1	59*	-1
CCCCOC(=O)Nc1nnc(/C=C/c2ccc(OC)cc2)s1	-1	53*	nt
O=c1c(C=NCCCn2ccnc2)c(-c2ccccc2)[nH]n1-c1nc2ccccc2s1	nt	2	nt
c1ccc(C2=Nn3c(Cn4nnc5ccccc54)nnc3SC2)cc1	3	-1	5
O=C(CN1CCOCC1)N1CCCCN2[C@H](CO)[C@@H](c3ccc(-c4ccccc4F)cc3)[C@@H]2C1	-1	nt	0
CC(C)(C)c1ccc(C(=O)NNC(=S)NC(=O)c2cccnc2)cc1	-1	-4	1
C[C@@H]1CN([C@H](C)CO)C(=O)c2cccc(N(C)C)c2O[C@H]1CN(C)C(=O)Nc1ccc(C(F)(F)F)cc1	0	nt	2
C=CCc1c(C)nc(SC)nc1Nc1ccc(C(C)=O)cc1	nt	4	54*
COc1cc(/C=C/C(=O)OCC(=O)c2ccc[nH]2)ccc1O	15*	7	1
CCOC(CCNC(=O)c1cn(CCOC)c(=O)c2c1c1ccccc1n2C)OCC	21*	-7	-1
O=C(Nc1nnc(-c2ccco2)o1)C1CCCCC1	1	1	1
CO[C@@H](CN(C)C(=O)c1cnccn1)[C@@H](C)CN([C@H](C)CO)S(=O)(=O)c1ccc(C)cc1	1	nt	-1
CC(=O)Oc1cccc2c1C(=O)c1c(OC(C)=O)cc(C(=O)O)cc1C2=O	3	8	-1
CCCOC(=O)C(=O)NNc1ccccc1	6	0	nt
O=C(C[C@H]1C[C@@H]2c3cc(NC(=O)c4ccc5c(c4)OCO5)ccc3O[C@@H]2[C@H](CO)O1)NCc1cccc(F)c1	8	nt	-1
Oc1ccc(/C=N/Nc2nc(N3CCCC3)nc(N3CCCC3)n2)cc1O	21*	13	1
CNC(C(=O)c1ccccc1)C(OC)c1cccc([N+](=O)[O-])c1 (stereo not drawn)	21*	-3	nt
Fc1ccc(-c2csc(=S)[nH]2)cc1	19*	7	nt
CC(Oc1ccc2c(-c3ccccc3)cc(=O)oc2c1)C(=O)N1CCOCC1 (stereo not drawn)	0	4	11
O=C(N/N=C/c1ccc(O)cc1)NC12CC3CC(CC(C3)C1)C2	19*	-3	1
Cc1cc(C(=O)CSc2nc(N)cc(N)n2)c(C)n1CC1CCCO1 (stereo not drawn)	0	7	4
O=C(C[C@H]1C[C@H]2c3cc(NC(=O)c4ccc5c(c4)OCO5)ccc3O[C@H]2[C@H](CO)O1)NCc1cc(F)ccc1F	-1	nt	25
CC(C)NC(=O)N(C)C[C@@H]1Oc2ncc(C#CCc3ccccc3)cc2C(=O)N([C@@H](C)CO)C[C@@H]1C	-6	nt	-6

Screens deposited in PubChem BioAssay by Broad Institute.
